Results from PubChem BioAssay (NCI).
This is part of a sample that, as a whole, favours compounds with a hit. Of some 79,000 tested, about 15% had one in any assay. Active and inactive are the calls of the source. Rule as the data show it: active = growth inhibition above about 70%; inactive = the rest.

Experiments:
[1] = NCI Yeast Anticancer Drug Screen. Data for the rad52 strain (AID 147);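 also: 0% = growth of vehicle-treated control cultures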; details: S. cerevisiae rad52 mutant growth inhibition, stronger effect = higher value
In short: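 Compounds are applied to a genetically defined yeast strain lacking normal DNA damage repair, and inhibition of growth is expressed relative to cultures given vehicle only.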

[2] = NCI Yeast Anticancer Drug Screen. Data for the wt1 strain (AID 149);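 also: 0% = growth of vehicle-treated wt1 cultures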; details: S. cerevisiae wt1 strain (SPY 50644) growth inhibition, stronger effect = higher value
In short: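 wt1 strain grown with compound or vehicle; inhibition taken from the growth difference.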

[3] = NCI Yeast Anticancer Drug Screen. Data for the rad50 strain (AID 155);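 also: 0% = growth of vehicle-only cultures of the same strain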; details: S. cerevisiae rad50 strain growth inhibition, stronger effect = higher value
In short: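 DNA repair mutant yeast, compound exposure, growth read-out; inhibition is taken relative to vehicle.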

[4] = NCI Yeast Anticancer Drug Screen. Data for the mec2-1 strain (AID 157); details: S. cerevisiae mec2-1 strain, stronger effect = higher value
In short: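 Strain: mec2-1 (DNA repair/cell cycle alteration). Compound exposure, then growth measured; inhibition expressed relative to vehicle.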

[5] = NCI Yeast Anticancer Drug Screen. Data for the rad14 strain (AID 159);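 also: 0% = growth of vehicle-treated control cultures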; details: S. cerevisiae rad14 strain growth inhibition, stronger effect = higher value
In short: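 DNA repair-defective yeast, compound-exposed; % growth inhibition derived by comparison with vehicle-treated controls.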

[6] = NCI Yeast Anticancer Drug Screen. Data for the sgs1 mgt1 strain (AID 161);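 also: 0% = growth of cultures given vehicle only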; details: S. cerevisiae sgs1 mgt1 strain, stronger effect = higher value
In short: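 Inhibition of yeast growth, normalised to vehicle-treated controls, is reported for a strain bearing genetic alterations in DNA damage repair.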

[7] = NCI Yeast Anticancer Drug Screen. Data for the CLN2oe strain (AID 163);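 also: 0% = growth of vehicle-only control cultures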; details: S. cerevisiae CLN2oe strain, stronger effect = higher value
In short: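 Growth of a genetically modified yeast strain is measured after compound exposure and compared with cultures given vehicle alone.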

[8] = NCI Yeast Anticancer Drug Screen. Data for the cln2 rad14 strain (AID 165);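 also: 0% = growth equal to vehicle treated cultures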; details: S. cerevisiae cln2 rad14 strain, stronger effect = higher value
In short: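 Compounds are applied to the cln2 rad14 yeast strain, and growth is then compared with that of vehicle-treated cultures to give inhibition.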

[9] = NCI Yeast Anticancer Drug Screen. Data for the bub3 strain (AID 167); details: S. cerevisiae bub3 mutant strain, stronger effect = higher value
In short: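 In this screen, a yeast mutant lacking normal mitotic checkpoint function is challenged with compound. Relative growth versus vehicle gives the inhibition value.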

[10] = NCI Yeast Anticancer Drug Screen. Data for the wt2 strain (AID 169);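 also: 0% = growth of vehicle-treated yeast cultures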; details: S. cerevisiae wt2 strain growth inhibition, stronger effect = higher value
In short: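 This strain belongs to a panel of yeast strains with defined genetic alterations in DNA damage repair or cell cycle control. Compounds are applied, and growth inhibition is measured against vehicle-treated cultures.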

[11] = NCI Yeast Anticancer Drug Screen. Data for the mlh1 strain (AID 171);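 also: 0% = growth of vehicle-treated control cultures of the same strain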; details: S. cerevisiae mlh1 strain growth inhibition, stronger effect = higher value
In short: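 Growth of the mutant yeast strain after compound exposure, expressed as inhibition relative to vehicle-only controls.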

[12] = NCI Yeast Anticancer Drug Screen. Data for the sgs1 strain (AID 173);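 also: 0% = growth of vehicle-only control cultures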; details: S. cerevisiae sgs1 mutant, stronger effect = higher value
In short: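 Growth of a yeast strain bearing a defined genetic alteration is measured after compound treatment. Inhibition is expressed relative to vehicle-only controls.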

[13] = NCI Yeast Anticancer Drug Screen. Data for the mlh1 rad18 strain (AID 175); details: S. cerevisiae mlh1 rad18 strain growth inhibition, stronger effect = higher value
In short: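 Read-out is yeast growth inhibition, calculated against vehicle-only controls. The compound was applied to a strain engineered with DNA damage repair alterations.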

[14] = NCI Yeast Anticancer Drug Screen. Data for the rad18 strain (AID 177); details: S. cerevisiae rad18 mutant growth inhibition, stronger effect = higher value
In short: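 Growth of the mutant yeast strain after compound exposure, normalised to vehicle-only cultures.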

[15] = at 5.0 µM (retest, dose inferred, filed as 0.5)
[16] = at 50.0 µM (retest, dose inferred, filed as 5.0)

Measured: growth inhibition

N#Cc1sc2c(c1OC(=O)c1ccco1)c(=O)n(-c1ccccc1)c(=S)n2-c1ccccc1
active: [3]; [16] 94% | [3]; at 50.0 µM 94.6% | [4]; [16] 82% | [4]; at 50.0 µM 95% | [6]; [16] 95% | [6]; at 50.0 µM 95.7% | [8]; [16] 91% | [8]; at 50.0 µM 94% | [9]; [16] 91% | [9]; at 50.0 µM 95.4% | [13]; [16] 94% | [13]; at 50.0 µM 95.2%
inactive: [1]; at 1.2 µM 0% | [1]; at 3.7 µM 1% | [1]; at 11.0 µM -1% | [1]; at 33.0 µM 0% | [1]; at 100.0 µM 0% | [2]; at 1.2 µM -3% | [2]; at 3.7 µM -4% | [2]; at 11.0 µM -1% | [2]; at 33.0 µM -1% | [2]; at 100.0 µM 0% | [3]; at 1.2 µM 0% | [3]; at 3.7 µM 2% | [3]; [15] 3% | [3]; at 11.0 µM 1% | [3]; at 33.0 µM 0% | [3]; at 100.0 µM -1% | [4]; at 1.2 µM -1% | [4]; at 3.7 µM -1% | [4]; [15] 7% | [4]; at 11.0 µM -2% | [4]; at 33.0 µM -6% | [4]; at 100.0 µM 0% | [5]; at 1.2 µM 1% | [5]; at 3.7 µM 1% | [5]; at 11.0 µM 3% | [5]; at 33.0 µM 2% | [5]; at 100.0 µM -2% | [6]; [15] 0% | [7]; at 1.2 µM -2% | [7]; at 3.7 µM -1% | [7]; at 11.0 µM 4% | [7]; at 33.0 µM -1% | [7]; at 100.0 µM -6% | [8]; [15] 23% | [9]; at 1.2 µM 0% | [9]; at 3.7 µM -4% | [9]; [15] 13% | [9]; at 11.0 µM -3% | [9]; at 33.0 µM 0% | [9]; at 100.0 µM -6% | [10]; at 1.2 µM -1% | [10]; at 3.7 µM -1% | [10]; at 11.0 µM -2% | [10]; at 33.0 µM -9% | [10]; at 100.0 µM 3% | [11]; at 1.2 µM -4% | [11]; at 3.7 µM -2% | [11]; at 11.0 µM -2% | [11]; at 33.0 µM -5% | [11]; at 100.0 µM -3% | [12]; at 1.2 µM 0% | [12]; at 3.7 µM 1% | [12]; at 11.0 µM 0% | [12]; at 33.0 µM 1% | [12]; at 100.0 µM 0% | [13]; [15] 59% | [14]; at 1.2 µM 0% | [14]; at 3.7 µM 1% | [14]; at 11.0 µM -17% | [14]; at 33.0 µM 2% | [14]; at 100.0 µM -1%
